Active and inactive are the calls of the source.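 Rule for the calls, unless noted: active = inhibition of the reporter signal at or above 50%; inactive = inhibition below 50%.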

A short description of experiment [1]: inhibitors of TNFa-induced NFkB p65 translocation, primary screen, imaging, HUVEC, MLSMR starter and 10KST1 sets (AID 438;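 active = inhibition above 20% together with a positive visual image hit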;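 note: compound added about 3h40 before a 20 min TNFalpha stimulation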;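 for inhibition: signal is the nuclear over cytoplasmic p65 intensity ratio per well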). The settings on record: HUVEC TNFa-induced p65 nuclear translocation; cell count: measured here: nuclei count (cytotoxicity indicator), at 2.08 µM; inhibition: at 2 µM, stronger effect = higher value, 0% TNFa-plus-vehicle, 100% no-TNFa wells.
The nature of experiment [2]: inhibitors of mutant huntingtin aggregation, primary screen, imaging, exon1htt(103Q)mCFP cells, high-content imaging (AID 483;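 active = visual image review flags a hit and inhibition of aggregation exceeds 20%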;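 note: compound exposure lasted 3 days before fixation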;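 for nuclei count: percent of the per-plate median nuclei count of sample wells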). To be noted: exon1htt(103Q)mCFP cell line, aggregate imaging, at 2 µM; inhibition of aggregation: stronger effect = higher value; nuclei count: measured here: cell count, toxicity.
The nature of experiment [3]: inhibitors of E-selectin induction by TNFa, primary screen, imaging, HUVEC, immunofluorescence, MLSMR starter and 10KST1 sets (AID 487;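 active = visually confirmed hit in the image check and inhibition above 20%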;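 for inhibition: signal is fraction of cell area covered by stained E-selectin grains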;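 for nuclei count: 100% = median nuclei count of all wells on the same plate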). To be noted: HUVEC TNFalpha-induced E-selectin immunofluorescence imaging, at 2 µM; inhibition: stronger effect = higher value; nuclei count: measured here: cell number, toxicity.
Experiment [4] can be described thus: DUSP6 inhibitors restoring Erk phosphorylation by chemical complementation, primary imaging in DUSP6-transfected HeLa (AID 609;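 active = compounds giving at least 50% inhibition in the cell-based MKP-3 phosphatase rescue imaging test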;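 for inhibition: phospho-Erk level distribution per well compared with pooled transfected vehicle control wells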). The settings on record: HeLa MKP-3 transfected, phospho-Erk imaging KS statistic, at 10 µM, cells stimulated with TPA for 15 min.
Experiment [5] concerns the target Dual specificity protein phosphatase 6 (Homo sapiens) (UniProt Q16828). The description is as above. To be noted: HeLa MKP-3 transfected, phospho-Erk imaging KS statistic; at 10 µM; stronger effect = higher value; cells stimulated with TPA for 15 min.
In experiment [6] the target is Voltage-gated potassium channel subunit beta-2 (Rattus norvegicus) (UniProt P62483). In words: KvBeta enzyme negative modulators, primary screen, biochemical, NADPH fluorescence (AID 622;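 active = fluorescence slope higher than the sample average by over 3 SD, cut at about -0.22 in these data, passing the limit was not always enough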;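 note: slope of raw intensity against log time taken from 70 to 1610 s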). To be noted: recombinant KvBeta, 4-cyanobenzaldehyde reduction, at 10 µM, stronger effect = higher value.
Voltage-gated potassium channel subunit beta-2 (Rattus norvegicus), sequence (P62483 whole entry, looked up): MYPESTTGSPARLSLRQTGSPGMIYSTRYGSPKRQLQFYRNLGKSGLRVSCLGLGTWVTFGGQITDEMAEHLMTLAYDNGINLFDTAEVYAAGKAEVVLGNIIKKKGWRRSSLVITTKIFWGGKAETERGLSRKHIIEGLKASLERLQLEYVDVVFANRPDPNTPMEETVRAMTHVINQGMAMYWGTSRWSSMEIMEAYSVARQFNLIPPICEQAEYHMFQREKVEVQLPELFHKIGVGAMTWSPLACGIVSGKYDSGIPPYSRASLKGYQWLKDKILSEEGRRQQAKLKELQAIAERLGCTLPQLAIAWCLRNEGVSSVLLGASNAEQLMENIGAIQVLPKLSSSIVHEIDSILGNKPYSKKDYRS
The target is the same in experiment [7]. The experiment can be described thus: KvBeta positive modulators, primary screen, biochemical, NADPH fluorescence (AID 623;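 active = NADPH fluorescence slope more negative than the mean of all samples by about 3 SD, 99.7% confidence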;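 note: fluorescence intensity change per second fitted from 20 to 320 s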). To be noted: Recombinant KvBeta, NADPH fluorescence decrease slope, 10 min; at 10 µM; stronger effect = lower value.
Experiment [8] addresses Muscarinic acetylcholine receptor M4 (Homo sapiens) (UniProt P08173). In words: compounds altering M4/GIRK thallium flux, either direction, primary screen, M4 allosteric agonist project, cell-based, HEK293 M4/GIRK, BTC-AM (AID 625;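 active = fluorescence slope after compound addition differing from the mean of all tested samples at 99.7% confidence, mostly higher but some lower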;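 note: thallium influx through GIRK channels coupled to M4 in HEK293 cells with BTC-AM dye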). The settings on record: at 10 µM, actives lie on both sides.
Experiment [9] is described as follows: inhibitors of larval lipid processing in zebrafish, primary screen, whole organism, PED6 fluorescence, gall bladder and intestine (AID 686;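 active = a full or partial loss of lipid-probe fluorescence in the fish gall bladder, intestine or both, judged by eye; inactive = no fluorescence loss, or compound toxic to the fish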;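 note: larvae 5 to 7 days old with five fish per well; signal comes from phospholipase A2 cleavage of quenched PED6 carried via bile; overnight exposure to compound and PED6 before scoring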). To be noted: Zebrafish larvae PED6 lipid processing, fluorescence scoring; screened at 20 µM (by protocol).
Experiment [10] is described as follows: inhibitors of Chlamydomonas gravitaxis, primary screen, whole organism, Chlamydomonas reinhardtii, WT vs cilia-less mutant, absorbance, 96-well (AID 463189;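 active = inhibition at or above 50% relative to wild type and mutant plate controls; inactive = inhibition below 50%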;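 note: 0% = wild type cc124 cells in DMSO and 100% = ciliumless bld1 mutant cells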). The settings on record: OD600 absorbance, 2 days, at 10 µM, stronger effect = higher value.
Experiment [11] in a line: inhibitors of Sendai virus-induced IRF3 signaling, primary screen, TLR/RLR signaling modifier project, cell-based, Sendai virus stimulus, luciferase, 10K MLSCN set (AID 602276;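 active = inhibition at or above 50% at 10 µM; inactive = inhibition below 50%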;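 note: firefly luciferase from ISG56 promoter only with Renilla not read in this screen; 0% = Sendai virus plus DMSO and 100% = medium plus DMSO without virus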). The settings on record: HEK293 RL24 IRF3 luciferase reporter, at 10 µM, stronger effect = higher value.
A short description of experiment [12]: inhibitors of poly I:C-induced TLR3 signaling, primary screen, cell-based, poly I:C stimulus, luciferase, 10K MLSCN set (AID 602277). To be noted: HEK293-TLR3 RL24 IRF3 luciferase reporter, at 10 µM, stronger effect = higher value.
Where [13] appears, read: measured here: cell density z-score.
[14] abbreviates: measured here: nuclear c-Myc green intensity z-score.
[15] abbreviates: measured here: nuclear pErk red intensity z-score, stronger effect = higher value.

Dual specificity protein phosphatase 6 (Homo sapiens), sequence (Q16828 whole entry, looked up): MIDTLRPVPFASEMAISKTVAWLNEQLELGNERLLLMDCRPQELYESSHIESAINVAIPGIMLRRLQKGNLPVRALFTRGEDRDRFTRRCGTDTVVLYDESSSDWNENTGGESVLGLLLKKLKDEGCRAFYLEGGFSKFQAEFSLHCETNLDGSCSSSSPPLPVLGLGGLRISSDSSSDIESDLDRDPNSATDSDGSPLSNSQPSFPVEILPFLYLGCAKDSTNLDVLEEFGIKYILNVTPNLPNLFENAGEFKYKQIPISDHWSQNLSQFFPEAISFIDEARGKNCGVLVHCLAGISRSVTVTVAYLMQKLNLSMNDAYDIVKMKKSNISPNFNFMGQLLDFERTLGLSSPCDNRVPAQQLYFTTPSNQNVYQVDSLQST
Muscarinic acetylcholine receptor M4 (Homo sapiens), sequence (P08173 whole entry, looked up): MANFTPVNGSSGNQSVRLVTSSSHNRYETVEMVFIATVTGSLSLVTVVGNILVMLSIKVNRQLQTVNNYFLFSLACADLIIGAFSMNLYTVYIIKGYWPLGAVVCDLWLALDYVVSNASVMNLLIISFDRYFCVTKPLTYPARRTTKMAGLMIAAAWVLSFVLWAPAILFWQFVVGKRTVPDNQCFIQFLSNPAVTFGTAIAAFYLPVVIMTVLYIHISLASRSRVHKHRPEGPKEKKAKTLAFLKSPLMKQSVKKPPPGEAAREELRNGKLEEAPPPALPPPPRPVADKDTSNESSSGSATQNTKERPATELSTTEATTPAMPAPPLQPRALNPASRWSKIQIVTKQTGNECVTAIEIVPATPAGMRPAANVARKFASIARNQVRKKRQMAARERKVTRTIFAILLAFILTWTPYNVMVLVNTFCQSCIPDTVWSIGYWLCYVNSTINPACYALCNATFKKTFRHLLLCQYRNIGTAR

Turning to `CC(=O)c1c(OCC(=O)O)ccc2c(C)cc(=O)oc12`, the cell count in experiment [1] came to 717. The inhibition in experiment [1] is 0.3% (inactive); in experiment [3] it was -27.6% (inactive); in [5] it was 5.95% (inactive); in experiment [10] it was 19.8% (inactive); in experiment [11], 16.9% (inactive); in [12], 17.3% (inactive). Besides, the inhibition of aggregation in experiment [2] is 10.5% (inactive). Also, the nuclei count in [2] amounted to 97.8%; in experiment [3] it was 126%. In addition, the results for the z-score in [4] (setting [13]), in [4] (setting [14]) and in experiment [4] (setting [15]) were -0.71, 0.597 and -0.576, respectively. In addition, the results for the fluorescence slope in experiment [6] and in experiment [8] were -0.455 (inactive) and 0.00563 (inactive), respectively. Further, the NADPH fluorescence slope in experiment [7] was -6.6e-05 (inactive). Also, the compound was classed as inactive in experiment [9].
Turning to `Nc1nc(NC(=O)c2cccs2)nn1-c1ccccc1`, the cell count in experiment [1] was determined as 647. For the same compound, the inhibition is -6.2% (inactive) in [1]; 28.5% (inactive) in [3]; 14.4% (inactive) in [5]; -2.85% (inactive) in experiment [10]; -31.7% (inactive) in [11]; -72.3% (inactive) in experiment [12]. In addition, the inhibition of aggregation in [2] was 2.6% (inactive). The nuclei count in [2] is 104%; in [3] it was 140%. The values for the z-score in experiment [4] (setting [13]), in experiment [4] (setting [14]) and in experiment [4] (setting [15]) were -2.6, 0.834 and 1.83, respectively. The fluorescence slope in experiment [6] was -0.486 (inactive); in [8], 0.00702 (inactive). Besides, the NADPH fluorescence slope in experiment [7] was -6.6e-05 (inactive). The compound was classed as inactive in experiment [9].
As to `COc1ccc(CCn2c(=N)c(C(=O)NCc3ccco3)cc3c(=O)n4ccccc4nc32)cc1`, the cell count in [1] turned out to be 496. In addition, the inhibition in experiment [1] is -4.9% (inactive); in experiment [3], -63.3% (inactive); in experiment [5], 24.3% (inactive); in experiment [10], -7.81% (inactive); in [11] it was 5.21% (inactive); in experiment [12] it was 17.8% (inactive). Moreover, the inhibition of aggregation in experiment [2] is -10% (inactive). Moreover, the nuclei count in experiment [2] is 94.4%; in experiment [3], 108%. Further, the z-score in [4] (setting [13]) is 0.843; in experiment [4] (setting [14]), 0.0165; in experiment [4] (setting [15]) it was -1.15. Besides, the fluorescence slope was -0.516 (inactive) in experiment [6] and 0.00166 (active) in experiment [8]. In addition, the NADPH fluorescence slope in experiment [7] was -1.6e-05 (inactive). In experiment [9], the compound was called inactive.
Consider `CCOC(=O)c1ccc(CC2S/C(=C(\C#N)C(C)=O)NC2=O)cc1` (stereo not given), for which the cell count in experiment [1] worked out at 508. The inhibition in experiment [1] was -6.4% (inactive); in [3] it was -87.6% (inactive); in [5] it was 13.4% (inactive); in experiment [10], 13.1% (inactive); in [11], 6.73% (inactive); in [12], -11.5% (inactive). Further, the inhibition of aggregation in experiment [2] was -13.4% (inactive). Further, the nuclei count came to 100% in experiment [2] and 145% in experiment [3]. Further, the z-score in experiment [4] (setting [13]) is 1.03; in experiment [4] (setting [14]), -0.573; in experiment [4] (setting [15]), 0.337. Moreover, the fluorescence slope is -0.384 (inactive) in [6] and 0.00533 (inactive) in experiment [8]. Moreover, the NADPH fluorescence slope in experiment [7] is -4.5e-05 (inactive). Besides, in experiment [9], the result was inactive.
Regarding `CCCCCn1c2nc3ccccc3nc2c2c(=O)n(CC(C)C)cnc21`, in experiment [1], the cell count worked out at 641. Also, the inhibition in experiment [1] is -4.1% (inactive); in experiment [3], -73.9% (inactive); in [5], 15% (inactive); in experiment [10], 16.4% (inactive); in experiment [11] it was 19.4% (inactive); in experiment [12] it was 19.9% (inactive). In addition, the inhibition of aggregation in [2] is 14.3% (inactive). The nuclei count in experiment [2] amounted to 105%; in [3], 130%. Further, the z-score in experiment [4] (setting [13]) was -0.357; in experiment [4] (setting [14]) it was 2.75; in [4] (setting [15]), 1.53. Besides, the fluorescence slope was -0.429 (inactive) in experiment [6] and 0.00475 (inactive) in [8]. For the same compound, in experiment [7], the NADPH fluorescence slope is -4.4e-05 (inactive). Also, the outcome in experiment [9] was inactive.
Turning to `CC(O)c1n(C)c(Cl)c[n+]1C` (stereo not given), the cell count in experiment [1] came to 674. Further, the inhibition in experiment [1] was -10% (inactive); in experiment [3] it was -67.2% (inactive); in experiment [5], 18.6% (inactive); in [10], -6.3% (inactive); in [11] it was 17% (inactive); in experiment [12] it was 10.8% (inactive). Moreover, the inhibition of aggregation in [2] was -4% (inactive). The nuclei count in [2] worked out at 103%; in experiment [3], 134%. The z-score is -2.1 in [4] (setting [13]), -0.307 in [4] (setting [14]) and 2.29 in [4] (setting [15]). In addition, the fluorescence slope in [6] is -0.454 (inactive); in experiment [8], 0.0053 (inactive). Further, the NADPH fluorescence slope in experiment [7] is -4.6e-05 (inactive). Besides, the compound was called inactive in experiment [9].
As for `COc1ccc2c(c1)C1(C)CC(C)(C)N2C(=O)N1c1ccccc1` (stereo not given), the cell count in experiment [1] was 585. The inhibition is -8.2% (inactive) in experiment [1]; -32.4% (inactive) in experiment [3]; -3.95% (inactive) in [5]; 4.76% (inactive) in [10]; 12% (inactive) in [11]; 23.1% (inactive) in experiment [12]. Moreover, in experiment [2], the inhibition of aggregation is -18.9% (inactive). The nuclei count in experiment [2] amounted to 111%; in experiment [3], 110%. Besides, the z-score in experiment [4] (setting [13]) was 0.165; in experiment [4] (setting [14]), -1.42; in experiment [4] (setting [15]), -0.582. Also, the fluorescence slope in experiment [6] is -0.461 (inactive); in [8], 0.0047 (inactive). For the same compound, the NADPH fluorescence slope in [7] was -4.8e-05 (inactive). Also, in [9], the call was inactive.
In the case of `CC(C)(C)NCc1cc2ccccc2[nH]c1=O`, the cell count in experiment [1] was determined as 585. For the same compound, the inhibition in [1] was 4.5% (inactive); in experiment [3], -165% (inactive); in [5], 16.8% (inactive); in experiment [10], 3.94% (inactive); in [11], 12.2% (inactive); in experiment [12], 18.4% (inactive). Also, the inhibition of aggregation in experiment [2] was -3.4% (inactive). Further, the nuclei count in [2] was 102%; in experiment [3], 146%. Besides, the z-score in experiment [4] (setting [13]) was -1.28; in experiment [4] (setting [14]) it was 1.15; in [4] (setting [15]), 0.508. The figures for the fluorescence slope in [6] and in experiment [8] were -0.451 (inactive) and 0.00463 (inactive), respectively. For the same compound, the NADPH fluorescence slope in experiment [7] was -4.7e-05 (inactive). Besides, the compound was classed as inactive in [9].
`CCOC(=O)c1[nH]c2ccc(Br)cc2c1NC(=O)CNC`: the cell count in experiment [1] came to 737. For the same compound, the inhibition in experiment [1] is 5.1% (inactive); in experiment [3], -29% (inactive); in [5], 11.9% (inactive); in experiment [10] it was -9.05% (inactive); in [11] it was 18.6% (inactive); in experiment [12], 33.1% (inactive). Moreover, in [2], the inhibition of aggregation is -0.9% (inactive). In addition, the nuclei count came to 113% in [2] and 141% in experiment [3]. The z-score in experiment [4] (setting [13]) was -0.195; in experiment [4] (setting [14]), 0.821; in experiment [4] (setting [15]) it was 0.769. Further, the fluorescence slope was -0.518 (inactive) in experiment [6] and 0.00596 (inactive) in [8]. The NADPH fluorescence slope in experiment [7] is -6.6e-05 (inactive). Moreover, in experiment [9], the call was inactive.
With `CCN1CCc2c(C#N)c(N3CCCCC3)nc(NCc3ccccc3)c2C1`, the cell count in experiment [1] is 466. For the same compound, the inhibition in [1] is -4.8% (inactive); in experiment [3], -51.6% (inactive); in experiment [5], 16.5% (inactive); in [10], 23.7% (inactive); in experiment [11], 14.7% (inactive); in experiment [12], 31.2% (inactive). For the same compound, the inhibition of aggregation in experiment [2] was 16.8% (inactive). Moreover, the nuclei count is 89.7% in experiment [2] and 112% in experiment [3]. Also, the results for the z-score in experiment [4] (setting [13]), in experiment [4] (setting [14]) and in experiment [4] (setting [15]) were 1.27, -1.37 and -1.11, respectively. In addition, the fluorescence slope in experiment [6] is -0.472 (inactive); in experiment [8] it was 0.00484 (inactive). Moreover, in experiment [7], the NADPH fluorescence slope was -3.9e-05 (inactive). Further, the call in [9] was inactive.
